MITF inh – inhibitors of MITF, primary screen, MITF inhibitor project, cell-based, luminescence | TRPM1 promoter luciferase, 24 h | inhibition, % (test concentration not listed) | 37,000 compounds, 0.28% hits; in the data active = inhibition above about 85%; inconclusive = no clear call, values can overlap the other calls; inactive = below about 68%;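 also: human melanocyte line stably carrying TRPM1 promoter luciferase reporter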
Shh pathway inh – Hedgehog pathway signaling inhibitors, primary screen, luminescence, Shh-LIGHT2 cells, Gli-luciferase. Shh-LIGHT2 Gli-luciferase reporter, 30 h. inhibition, % (concentration not given with the values). 22,000 compounds, 2.1% hits. AID 2313, 2010;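 active = mean inhibition across valid replicates above about 65%, limit read from the data; inconclusive = mean under the limit, yet half or more replicates past it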;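 also: pathway switched on by Shh-conditioned medium diluted 1 in 25 in low serum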
BJeLR viab HTS – BJeLR cell viability loss, primary screen, luminescence, CellTiterGlo ATP; BJeLR fibroblasts viability, 48 h; HRASV12, hTERT and SV40 LT/ST transformed; viability loss activity score, % (no concentration beside the values); 30,000 compounds, 0.64% hits; in the data active = viability loss activity score above about 50%; inconclusive = no clear call, values can overlap the other calls; inactive = below about 35%;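 also: higher score means fewer live cells and less ATP luminescence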
Active calls of the source: *; ? = inconclusive; nt = no result given; ! = not active in a repeat. Only a selection was taken, and hits are over-represented in it overall.

SMILES | MITF inh | Shh pathway inh | BJeLR viab HTS
COc1cc(/C=C\C(=O)O)cc(OC)c1OC | nt | 21 | nt
CCn1cc(C(=O)N2CCN(C)CC2)c(=O)c2cc(S(=O)(=O)N(C)C)ccc21 | nt | nt | -3
COc1cc(/C=C/C(=O)N2CCC=CC2=O)cc(OC)c1OC | 62 | 84* | 25
O=c1c2ccccc2[nH]c(=S)n1C1CCCC1 | nt | nt | -3
OC(CSc1nccc(-c2ccc3c(c2)OCCO3)n1)C(F)(F)F (configuration not stated) | nt | nt | 6
Cc1ccc(S(=O)(=O)N(C)C[C@@H]2Oc3c(NC(=O)Nc4ccc(F)cc4)cccc3C(=O)N([C@@H](C)CO)C[C@H]2C)cc1 | -17 | 0 | 5
CC(C)CN(CC(C)C)S(=O)(=O)c1ccc(Br)s1 | nt | nt | 3
S=c1nccc(-c2ccc3c(c2)CCO3)[nH]1 | -38 | -20 | -2
CC(C)NC(=O)Nc1ccc2c(c1)CC(=O)N([C@H](C)CO)C[C@@H](C)[C@H](CN(C)C(=O)Nc1ccc(F)cc1)O2 | -8 | -8 | nt
Cc1cc(NC(=O)Nc2ccccc2)c(C(F)(F)F)o1 | nt | nt | 4
O=C1CC(SCc2ccc(Cl)cc2)C(=O)N1c1ccc(Br)cc1 (configuration not stated) | 4 | 94* | 2
COc1cc([C@@H]2c3cc4c(cc3[C@H](O)[C@H]3COC(=O)[C@H]23)OCO4)cc(OC)c1OC | 61 | 91* | 54*
C[C@H](CO)N1C[C@H](C)[C@H](CN(C)Cc2ccc(Cl)c(Cl)c2)Oc2c(NC(=O)C3CCCCC3)cccc2C1=O | 25 | 10 | 7
CCN(CC)c1ccc(/C=C2\CCc3ccccc3C2=O)cc1 | nt | nt | 41
C[C@@H]1O[C@@H](O[C@H]2[C@H](O[C@H]3CC[C@@]4(C)C(CC[C@]5(C)C4CC=C4C6CC(C)(C)CC[C@]6(C(=O)O[C@@H]6O[C@H](CO[C@@H]7O[C@H](CO)[C@@H](O[C@@H]8O[C@@H](C)[C@H](O)[C@@H](O)[C@H]8O)[C@H](O)[C@H]7O)[C@@H](O)[C@H](O)[C@H]6O)CC[C@]45C)C3(C)C)OC[C@H](O)[C@@H]2O)[C@H](O)[C@H](O)[C@H]1O (some centres not stated) | nt | 6 | nt
O=C(CSc1nc(-c2ccc(F)cc2)[nH]c1-c1ccccc1)NC1CCCC1 | nt | nt | -3
CCCCCC(=O)Cc1cc(O)c(O)c2c1C(=O)Oc1cc(O)c(C(=O)O)c(CCCCC)c1O2 | 29 | 75* | 99*
CS(=O)(=O)N(CC(=O)Nc1ccc(Cl)c(Cl)c1)c1ccc(Br)cc1 | 116* | nt | nt
C[C@@H]1CN([C@@H](C)CO)C(=O)c2cccc(NC(=O)Nc3ccc(F)cc3)c2O[C@@H]1CN(C)S(=O)(=O)c1ccc(F)cc1 | 49 | -7 | -2
C[C@H](CO)N1C[C@H](C)[C@H](CN(C)C(=O)NC2CCCCC2)Oc2c(NS(=O)(=O)c3cccs3)cccc2C1=O | 15 | 68* | 2
COc1ccc(-c2c(-c3ccc(OC)cc3)n(Cc3ccc(F)cc3)c3nc[nH]c(=O)c23)cc1 | nt | nt | -5
CCn1cc(C(=O)N(C)Cc2ccccc2)c2cc(OC)c(OC)cc2c1=O | nt | nt | 1
Cc1c(C(=O)NCc2ccccc2)oc2c1C(=O)CCC2 | nt | nt | 1
CCCCC/C=C\C/C=C\C/C=C\C/C=C\CCCCCC(=O)O | -6 | -10 | 4
O=C1CCCN2N=C(SCc3ccccc3F)SC2=N1 | nt | nt | 6
SMILES | MITF inh | Shh pathway inh | BJeLR viab HTS
C[C@H](CO)N1C[C@H](C)[C@H](CN(C)S(=O)(=O)c2ccc(Cl)cc2)Oc2ccc(NC(=O)Nc3ccc(C(F)(F)F)cc3)cc2CC1=O | 50 | 72* | nt
COc1ccccc1NC(=O)C(NC(=O)c1ccccc1NC(=O)c1ccccc1)C(C)C (configuration not stated) | nt | nt | -3
COc1ccc2c(c1OC)C(=O)OC2Nc1nc2ccc(OC(F)(F)F)cc2s1 (configuration not stated) | nt | nt | 1
C[C@H]1CN([C@@H](C)CO)C(=O)Cc2cc(NC(=O)Nc3ccc(C(F)(F)F)cc3)ccc2O[C@H]1CN(C)C(=O)Nc1ccc2c(c1)OCO2 | -13 | -23 | nt
CC(=O)OC[C@H]1O[C@@H](Oc2cc(OC(C)=O)c3c(=O)cc(-c4ccc(OC(C)=O)cc4)oc3c2)[C@H](OC(C)=O)[C@@H](OC(C)=O)[C@@H]1OC(C)=O | -18 | 65* | -16
CC1CC(=O)[C@]2(C)CC[C@]3(C)C(C(=O)C(O)C4[C@@]5(C)CC[C@H](O)C(C)(C(=O)O)C5CC[C@]43C)C2C1C (some centres not stated) | 58 | 82* | 106*
O=C(c1cc(-c2ccc(O)cc2)on1)N1CCN(Cc2ccccc2)CC1 | nt | nt | 3
C=CC1(C)C=C2CCC3C(C)(C)C(O[C@@H]4O[C@@H](CO)[C@H](O)[C@H]4O)CCC3(C)C2CC1O[C@@H]1O[C@H](CO)[C@@H](O)[C@H](O)[C@H]1O (some centres not stated) | nt | 99* | nt
C=C(C)C(=O)O[C@H]1CC(=C)C2C[C@H](O)[C@](O)(CO)C2[C@H]2OC(=O)C(=C)[C@H]12 (some centres not stated) | -11 | -3 | -11
Cc1ccccc1NS(=O)(=O)c1ccc2c(c1)c(=O)n(C)c(=O)n2C | nt | nt | -2
C[C@H](CO)N1C[C@H](C)[C@H](CN(C)S(=O)(=O)c2ccc(F)cc2)Oc2c(NC(=O)Nc3ccc(F)cc3)cccc2C1=O | -15 | 101* | 1
COc1ccc(CCNC(=O)c2ccc(C3SCC(=O)N3Cc3ccccc3)cc2)cc1OC (configuration not stated) | nt | nt | -2
CC(=O)[C@@]1(O)CC[C@H]2[C@@H]3C[C@H](C)C4=CC(=O)C=C[C@]4(C)[C@@]3(F)[C@@H](O)C[C@@]21C | -36 | 67* | -13
CC(=O)OC[C@]12CCC(C)=CC1O[C@@H]1[C@H](O)[C@@H](O[C@H]3O[C@H](CO)[C@@H](O)[C@H](O)[C@H]3O)[C@@]2(C)C12CO2 (some centres not stated) | nt | 50 | nt
C[C@@H]1CN([C@H](C)CO)C(=O)c2cccc(NC(=O)C3CC3)c2O[C@@H]1CN(C)Cc1ccc(Cl)c(Cl)c1 | -3 | 78* | 5
C[C@H]1CN([C@@H](C)CO)C(=O)c2cccc(NS(=O)(=O)c3ccc(F)cc3)c2O[C@@H]1CN(C)S(=O)(=O)c1ccc(Cl)cc1 | -12 | 31 | -1
CC(C)(C)C(=O)Nc1ccc2c(c1)C(=O)C(=O)c1ccccc1-2 | 97* | 88* | 132*
Cc1cc(C(=O)Nc2cccc3c2O[C@@H](CN(C)S(=O)(=O)c2ccc(Cl)cc2)[C@H](C)CN([C@H](C)CO)C3=O)n(C)n1 | -4 | -14 | -1
CC1CC[C@@]2(OC1)O[C@H]1CC3C4CC=C5C[C@@H](O[C@@H]6O[C@H](CO)[C@@H](O[C@@H]7O[C@@H](C)[C@H](O)[C@@H](O)[C@H]7O)[C@H](O)[C@H]6O[C@@H]6O[C@@H](C)[C@H](O)[C@@H](O)[C@H]6O)CC[C@]5(C)C4CC[C@]3(C)[C@@]1(O)[C@@H]2C (some centres not stated) | 74 | 80* | 92*
O=C(Cn1c(=O)c(C(F)(F)F)nc2ccccc21)N1CCc2ccccc2C1 | nt | nt | -3
CC1(C)C(=O)C=C[C@@]2(C)C1CC(=O)[C@@]1(C)C3=CC(=O)O[C@@H](c4ccoc4)[C@]3(C)CCC12 (some centres not stated) | 12 | -25 | 23
O=C(CCn1c(=S)oc2ccccc21)N1CCn2c(nc3ccccc32)C1 | nt | nt | 1
COc1ccc(S(=O)(=O)Nc2cccc3c2O[C@@H](CN(C)Cc2ccc(Cl)c(Cl)c2)[C@@H](C)CN([C@H](C)CO)C3=O)cc1 | 46 | 115* | 3
Cn1c(=O)c2cc(C(=O)NC3CCCCCC3)sc2c2ccc(Cl)cc21 | nt | nt | -2
Cc1ccc(Nc2nnc(-c3ccc(C)c(S(=O)(=O)NCC4CCCO4)c3)c3ccccc23)cc1 (configuration not stated) | -2 | 91* | 5
O=C(C1CCCCC1)N(c1ccc2oc3c(c2c1)CCCC3)S(=O)(=O)c1cccs1 | nt | nt | 1
Cc1cccc(-n2c(SCC(=O)NCc3ccccc3)nc3c(oc4ccccc43)c2=O)c1 | nt | nt | -4
CC(=O)OCC(=O)[C@@]1(O)CCC2C3C[C@H](C)C4=CC(=O)C=CC4(C)C3[C@@H](O)CC21C (some centres not stated) | -14 | 41 | -8
C=CC1(C)C=C2CCC3C(C)(C)C(O[C@@H]4O[C@@H](CO)[C@H](O)[C@H]4O)CCC3(C)C2CC1O[C@@H]1O[C@H](C)[C@H](O)[C@H](O)[C@H]1O (some centres not stated) | 1 | -8 | -7

Assay outcomes from PubChem BioAssay.
